# Where “and” joins values, the source holds several entries; their conditions need not be identical. Equal values may be shown once. About 2,000 (36%) of roughly 5,500 compounds were called active. Inconclusive results (about 18%) are left out. This is one part of the list. Values without a mark were called inactive. Rule as the data show it: active = normalized growth mostly below about 0.91 (no sharp cut-off); inconclusive = no clear call, values can overlap the other calls; inactive = mostly above about 0.92.
# Assay: chemical genetic growth profiling, strain panel (AID 1159580);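 also: tested at 20 µM; growth read once vehicle control cultures reached saturation at 30 °C; 1 = growth at the plate median or of vehicle wells; lower values mean less growth of the strain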
# Conditions: S. cerevisiae deletion strains, growth OD
smiles,measurement,setting,value
CC(C)=CCOc1cc2oc(=O)ccc2cc1O,normalized growth,"locus YAL021C, strain ccr4, hits give low values",0.977
same,normalized growth,"locus YAL026C, strain drs2, hits give low values",0.919
same,normalized growth,"locus YAL030W, strain snc1, hits give low values",0.978
same,normalized growth,"locus YBL061C, strain skt5, hits give low values",0.94
same,normalized growth,"locus YBR009C, strain hhf1, hits give low values",0.937
same,normalized growth,"locus YBR021W, strain FUR4, hits give low values",0.876
same,normalized growth,"locus YBR023C, strain chs3, hits give low values",0.929
same,normalized growth,"locus YBR171W, strain sec66, hits give low values",0.915
same,normalized growth,"locus YBR229C, strain ROT2, hits give low values",0.967
same,normalized growth,"locus YBR231C, strain swc5, hits give low values",0.93
same,normalized growth,"locus YBR279W, strain paf1, hits give low values",0.962
same,normalized growth,"locus YCL011C, strain gbp2, hits give low values",0.911
same,normalized growth,"locus YCL016C, strain dcc1, hits give low values",0.965
same,normalized growth,"locus YCL029C, strain bik1, hits give low values",0.961
same,normalized growth,"locus YCL061C, strain MRC1, hits give low values",0.94
same,normalized growth,"locus YCL069W, strain vba3, hits give low values",0.94
same,normalized growth,"locus YCR088W, strain abp1, hits give low values",0.957
same,normalized growth,"locus YDL005C, strain med2, hits give low values",0.956
same,normalized growth,"locus YDL035C, strain GPR1, hits give low values",0.894
same,normalized growth,"locus YDL040C, strain nat1, hits give low values",0.951
same,normalized growth,"locus YDL074C, strain BRE1, hits give low values",0.808
same,normalized growth,"locus YDL101C, strain DUN1, hits give low values",0.935
same,normalized growth,"locus YDL185W, strain tfp1, hits give low values",0.965
same,normalized growth,"locus YDL192W, strain arf1, hits give low values",0.879 (active)
same,normalized growth,"locus YDR001C, strain nth1, hits give low values",0.965
same,normalized growth,"locus YDR069C, strain doa4, hits give low values",0.944
same,normalized growth,"locus YDR101C, strain arx1, hits give low values",0.919
same,normalized growth,"locus YDR137W, strain rgp1, hits give low values",0.881
same,normalized growth,"locus YDR159W, strain sac3, hits give low values",0.881
same,normalized growth,"locus YDR162C, strain NBP2, hits give low values",0.876
same,normalized growth,"locus YDR195W, strain ref2",1.02
same,normalized growth,"locus YDR297W, strain sur2, hits give low values",0.969
same,normalized growth,"locus YDR318W, strain mcm21, hits give low values",0.902 (active)
same,normalized growth,"locus YDR334W, strain swr1, hits give low values",0.927
same,normalized growth,"locus YDR335W, strain msn5, hits give low values",0.968
same,normalized growth,"locus YDR388W, hits give low values",0.96
same,normalized growth,"locus YDR392W, strain spt3, hits give low values",0.706 (active)
same,normalized growth,"locus YDR502C, strain sam2, hits give low values",0.909 (active)
same,normalized growth,"locus YEL003W, strain gim4, hits give low values",0.935
same,normalized growth,"locus YEL037C, strain rad23, hits give low values",0.941
same,normalized growth,"locus YEL061C, strain CIN8 (second series), hits give low values",0.938
same,normalized growth,"locus YEL061C, strain CIN8, hits give low values",0.957
same,normalized growth,"locus YER015W, strain faa2, hits give low values",0.937
same,normalized growth,"locus YER016W, strain bim1, hits give low values",0.962
same,normalized growth,"locus YER110C, hits give low values",0.971
same,normalized growth,"locus YER111C, strain swi4, hits give low values",0.95
same,normalized growth,"locus YER155C, strain BEM2 (second series), hits give low values",0.685 (active)
same,normalized growth,"locus YER155C, strain BEM2, hits give low values",0.962
same,normalized growth,"locus YER167W, strain BCK2, hits give low values",0.881 (active)
same,normalized growth,"locus YFR010W, strain ubp6, hits give low values",0.942
same,normalized growth,"locus YGL078C, strain dbp3, hits give low values",0.97
same,normalized growth,"locus YGL086W, strain mad1, hits give low values",0.882 (active)
same,normalized growth,"locus YGL167C, strain pmr1, hits give low values",0.939
same,normalized growth,"locus YGL173C, strain kem1, hits give low values",0.926
same,normalized growth,"locus YGL227W, strain vid30, hits give low values",0.957
same,normalized growth,"locus YGL240W, strain doc1, hits give low values",0.886
same,normalized growth,"locus YGL248W, strain PDE1, hits give low values",0.9
same,normalized growth,"locus YGL253W, strain hxk2, hits give low values",0.899 (active)
same,normalized growth,"locus YGR135W, strain pre9, hits give low values",0.915
same,normalized growth,"locus YGR252W, strain gcn5, hits give low values",0.713 (active)
same,normalized growth,"locus YHR013C, strain ard1, hits give low values",0.955
same,normalized growth,"locus YHR027C, strain rpn1, hits give low values",0.956
same,normalized growth,"locus YHR030C, strain SLT2, hits give low values",0.947
same,normalized growth,"locus YHR079C, strain IRE1 (second series), hits give low values",0.974
same,normalized growth,"locus YHR079C, strain IRE1, hits give low values",0.936
same,normalized growth,"locus YHR094C, strain hxt1, hits give low values",0.97
same,normalized growth,"locus YHR129C, strain ARP1, hits give low values",0.918 (active)
same,normalized growth,"locus YHR142W, strain chs7, hits give low values",0.878
same,normalized growth,"locus YHR200W, strain rpn10, hits give low values",0.895 (active)
same,normalized growth,"locus YIL066C, strain RNR3, hits give low values",0.85 (active)
same,normalized growth,"locus YIL073C, strain SPO22, hits give low values",0.975
same,normalized growth,"locus YIL125W, strain kgd1, hits give low values",0.948
same,normalized growth,"locus YIR030C, strain dcg1, hits give low values",0.97
same,normalized growth,"locus YJL092W, strain hpr5, hits give low values",0.927
same,normalized growth,"locus YJL095W, strain BCK1 (second series), hits give low values",0.948
same,normalized growth,"locus YJL095W, strain BCK1, hits give low values",0.858 and 0.946
same,normalized growth,"locus YJL115W, strain asf1, hits give low values",0.949
same,normalized growth,"locus YJL129C, strain trk1, hits give low values",0.904
same,normalized growth,"locus YJL134W, strain LCB3, hits give low values",0.963
same,normalized growth,"locus YJL154C, strain vps35, hits give low values",0.966
same,normalized growth,"locus YJL164C, strain tpk1, hits give low values",0.974
same,normalized growth,"locus YJL166W, strain qcr8, hits give low values",0.94
same,normalized growth,"locus YJL168C, strain set2, hits give low values",0.977
same,normalized growth,"locus YJL187C, strain SWE1 (second series), hits give low values",0.889
same,normalized growth,"locus YJL187C, strain SWE1, hits give low values",0.951
same,normalized growth,"locus YJR066W, strain TOR1, hits give low values",0.92
same,normalized growth,"locus YKL009W, strain mrt4, hits give low values",0.916
same,normalized growth,"locus YKL068W, hits give low values",0.97
same,normalized growth,"locus YKL085W, strain MDH1 (second series), hits give low values",0.959
same,normalized growth,"locus YKL085W, strain MDH1, hits give low values",0.959
same,normalized growth,"locus YKL160W, strain elf1, hits give low values",0.981
same,normalized growth,"locus YKL190W, strain CNB1, hits give low values",0.953
same,normalized growth,"locus YKR001C, strain vps1, hits give low values",0.662 (active)
same,normalized growth,"locus YKR026C, strain gcn3, hits give low values",0.927
same,normalized growth,"locus YKR091W, strain srl3, hits give low values",0.96
same,normalized growth,"locus YLL001W, strain dnm1, hits give low values",0.964
same,normalized growth,"locus YLL026W, hits give low values",0.941
same,normalized growth,"locus YLL041C, strain sdh2, hits give low values",0.934
same,normalized growth,"locus YLR027C, strain aat2, hits give low values",0.939
same,normalized growth,"locus YLR039C, strain RIC1, hits give low values",0.647 (active)
same,normalized growth,"locus YLR058C, strain SHM2, hits give low values",0.905
same,normalized growth,"locus YLR102C, strain apc9, hits give low values",0.974
same,normalized growth,"locus YLR113W, strain HOG1, hits give low values",0.977
same,normalized growth,"locus YLR221C, strain rsa3, hits give low values",0.916
same,normalized growth,"locus YLR258W, strain gsy2, hits give low values",0.951
same,normalized growth,"locus YLR262C, strain YPT6 (second series), hits give low values",0.956
same,normalized growth,"locus YLR268W, strain sec22, hits give low values",0.9
same,normalized growth,"locus YLR320W, strain mms22, hits give low values",0.848 (active)
same,normalized growth,"locus YLR330W, strain CHS5, hits give low values",0.839 (active)
same,normalized growth,"locus YLR342W, strain FKS1, hits give low values",0.946
same,normalized growth,"locus YLR357W, strain rsc2, hits give low values",0.952
same,normalized growth,"locus YLR370C, strain arc18, hits give low values",0.925
same,normalized growth,"locus YLR371W, strain rom2, hits give low values",0.934
same,normalized growth,"locus YLR384C, strain iki3, hits give low values",0.966
same,normalized growth,"locus YLR418C, strain cdc73, hits give low values",0.753 (active)
same,normalized growth,"locus YML016C, strain PPZ1, hits give low values",0.948
same,normalized growth,"locus YML032C, strain rad52, hits give low values",0.895 (active)
same,normalized growth,"locus YML120C, strain ndi1, hits give low values",0.953
same,normalized growth,"locus YML124C, strain tub3, hits give low values",0.949
same,normalized growth,"locus YMR058W, strain fet3, hits give low values",0.934
same,normalized growth,"locus YMR078C, strain ctf18, hits give low values",0.963
same,normalized growth,"locus YMR125W, strain sto1, hits give low values",0.956
same,normalized growth,"locus YMR129W, hits give low values",0.961
same,normalized growth,"locus YMR205C, strain PFK2, hits give low values",0.934
same,normalized growth,"locus YMR223W, strain ubp8, hits give low values",0.894 (active)
same,normalized growth,"locus YMR231W, strain pep5, hits give low values",0.929
same,normalized growth,"locus YMR307W, strain GAS1, hits give low values",0.596 (active)
same,normalized growth,"locus YNL067W, strain RPL9B, hits give low values",0.912
same,normalized growth,"locus YNL071W, strain lat1, hits give low values",0.898 (active)
same,normalized growth,"locus YNL128W, strain TEP1, hits give low values",0.929
same,normalized growth,"locus YNL183C, strain NPR1, hits give low values",0.923
same,normalized growth,"locus YNL209W, strain ssb2, hits give low values",0.971
same,normalized growth,"locus YNL233W, strain BNI4, hits give low values",0.792 (active)
same,normalized growth,"locus YNL248C, strain rpa49, hits give low values",0.98
same,normalized growth,"locus YNL250W, strain rad50, hits give low values",1
same,normalized growth,"locus YNL271C, strain bni1, hits give low values",0.97
same,normalized growth,"locus YNL298W, strain CLA4, hits give low values",0.955
same,normalized growth,"locus YNL307C, strain MCK1, hits give low values",0.786 (active)
same,normalized growth,"locus YNL322C, strain KRE1 (second series), hits give low values",0.928
same,normalized growth,"locus YNR049C, strain mso1, hits give low values",0.942
same,normalized growth,"locus YNR052C, strain pop2, hits give low values",0.997
same,normalized growth,"locus YOL012C, strain htz1",0.93
same,normalized growth,"locus YOL147C, strain pex11, hits give low values",0.885 (active)
same,normalized growth,"locus YOR001W, strain rrp6, hits give low values",0.906
same,normalized growth,"locus YOR061W, strain CKA2, hits give low values",0.959
same,normalized growth,"locus YOR069W, strain VPS5, hits give low values",0.951
same,normalized growth,"locus YOR070C, strain gyp1, hits give low values",0.947
same,normalized growth,"locus YOR080W, strain dia2, hits give low values",0.947
same,normalized growth,"locus YOR083W, strain WHI5, hits give low values",0.977
same,normalized growth,"locus YOR106W, strain vam3, hits give low values",0.94
same,normalized growth,"locus YOR136W, strain idh2, hits give low values",0.957
same,normalized growth,"locus YOR144C, strain elg1, hits give low values",0.945
same,normalized growth,"locus YOR184W, strain ser1, hits give low values",0.72 (active)
same,normalized growth,"locus YOR231W, strain MKK1, hits give low values",0.924
same,normalized growth,"locus YOR265W, strain rbl2, hits give low values",0.949
same,normalized growth,"locus YOR270C, strain vph1, hits give low values",0.799
same,normalized growth,"locus YOR290C, strain snf2, hits give low values",0.917
same,normalized growth,"locus YOR316C, strain cot1, hits give low values",0.973
same,normalized growth,"locus YPL051W, strain arl3, hits give low values",0.895 (active)
same,normalized growth,"locus YPL078C, strain atp4, hits give low values",0.962
same,normalized growth,"locus YPL106C, strain sse1, hits give low values",0.908
same,normalized growth,"locus YPL240C, strain hsp82, hits give low values",0.937
same,normalized growth,"locus YPL241C, strain CIN2, hits give low values",0.963
same,normalized growth,"locus YPL256C, strain CLN2, hits give low values",0.906
same,normalized growth,"locus YPR119W, strain clb2, hits give low values",0.971
same,normalized growth,"locus YPR141C, strain kar3, hits give low values",0.974
same,normalized growth,"locus YPR163C, strain tif3, hits give low values",0.849 (active)
same,normalized growth,"locus YPR167C, strain met16, hits give low values",0.942
same,normalized growth,"strain wtn01, hits give low values",0.877 (active)
